# In PubChem BioAssay (EPA / NIEHS):
# Values joined by “and” are separate entries in the source; they are usually repeats but may differ in a detail not shown here. Identical values can stand only once. Records with an inconclusive call do not appear. Where a structure was tested more than once in an assay, its records may differ in their call. Active and inactive are the calls of the source. The calls were made as follows: active = hit-call score of the fitted dose curve at least 0.9, where 1 is the maximum; inconclusive = response in the unintended direction; inactive = score below 0.9.
# Key:
# [1] = target: human Esterase Plasma (ES), BCHE (gene 590) (UniProt P06276); assay: NVS_ENZ_hES: NovaScreen (NVS) Enzymatic Assay for human Esterase Plasma (ES) (AID 2283157)
# How it was run: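 Screening ran at 25 uM in duplicate, followed by singleton concentration series reaching 50 uM for actives. Human plasma protein, colorimetric detection, 0.25 h exposure, DMSO negative control.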
# [2] = target: Protein deacetylase HDAC6 (Homo sapiens) (UniProt Q9UBN7); assay: NVS_ENZ_hHDAC6: NovaScreen (NVS) Enzymatic Assay for human Histone Deacetylase 6 (HDAC6) (AID 2283164)
# How it was run: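 Concentration-response runs up to 50 uM followed a duplicate 25 uM single-point screen. Deacetylase activity of recombinant human HDAC6 read by fluorescence after 1 h, with mobility-shift separation of substrate and product; DMSO as baseline.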
# [3] = target: human Elastase, ELANE (gene 1991) (UniProt P08246); assay: NVS_ENZ_hElastase: NovaScreen (NVS) Enzymatic Assay for human Elastase (AID 2283153)
# How it was run: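 Concentration-response to 50 uM max, run singly for chemicals passing a threshold (e.g., 30% inhibition) in a duplicate 25 uM single-point screen. Neutrophil-derived human elastase, absorbance read-out of enzyme activity at 1.5 h; DMSO baseline.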
# [4] = target: human Ephrin type-B Receptor 1 (EphB1), EPHB1 (gene 2047) (UniProt P54762); assay: NVS_ENZ_hEphB1: NovaScreen (NVS) Enzymatic Assay for human Ephrin type-B Receptor 1 (EphB1) (AID 2283154)
# How it was run: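 Recombinant EphB1 activity read by fluorescence after mobility-shift separation of product from substrate, 1 h post-dosing. Compounds screened in duplicate at 25 uM; inhibition scored as signal loss relative to DMSO.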
# [5] = target: human Casein Kinase 1-delta (CK1D), CSNK1D (gene 1453) (UniProt P48730); assay: NVS_ENZ_hCK1D: NovaScreen (NVS) Enzymatic Assay for human Casein Kinase 1-delta (CK1D) (AID 2283148)
# How it was run: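 Recombinant human CK1-delta, cell-free; fluorescent substrate with electrophoretic mobility-shift separation of product, read 1 h after dosing. Single 25 uM duplicate screen, then concentration-response up to 50 uM; loss of signal vs DMSO.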
# [6] = target: human Dual Specificity Protein Phosphatase 3 (DUSP3), DUSP3 (gene 1845) (UniProt P51452); assay: NVS_ENZ_hDUSP3: NovaScreen (NVS) Enzymatic Assay for human Dual Specificity Protein Phosphatase 3 (DUSP3) (AID 2283152);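 also: phosphatase activity of recombinant human DUSP3 on a fluorogenic substrate without cells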
# How it was run: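 Cell-free fluorescence-intensity enzyme activity assay with recombinant protein and substrate; loss of signal fitted relative to DMSO baseline. Primary screen in duplicate at 25 uM, actives then run in concentration series; measured 0 h after dosing.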
# [7] = target: human Casein Kinase 2- alpha 2 beta 2 (CK2a2b2), CSNK2A1 (gene 1457) (UniProt P68400); assay: NVS_ENZ_hCK2a2b2: NovaScreen (NVS) Enzymatic Assay for human Casein Kinase 2- alpha 2 beta 2 (CK2a2b2) (AID 2283147)
# How it was run: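 Compounds were first screened in duplicate at 25 uM, and those passing the threshold were re-tested in concentration series up to a 50 uM maximum. Kinase activity of recombinant human CK2 α2β2 was measured 1 h after dosing by fluorescent substrate/product mobility-shift separation.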
# [8] = target: human Ephrin type-A Receptor 2 (EphA2), EPHA2 (gene 1969) (UniProt P29317); assay: NVS_ENZ_hEphA2: NovaScreen (NVS) Enzymatic Assay for human Ephrin type-A Receptor 2 (EphA2) (AID 2283155)
# How it was run: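 Enzyme activity of recombinant EphA2 read by fluorescence after mobility-shift separation, 1 h after dosing. Chemicals first tested at 25 uM (duplicate); those passing threshold run as concentration series, top 50 uM, single replicate, relative to DMSO.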
# [9] = target: human Ephrin type-A Receptor 1 (EphA1), EPHA1 (gene 2041) (UniProt P21709); assay: NVS_ENZ_hEphA1: NovaScreen (NVS) Enzymatic Assay for human Ephrin type-A Receptor 1 (EphA1) (AID 2283158);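 also: activity is signal loss versus DMSO meaning EphA1 kinase inhibition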
# How it was run: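 Chemicals first tested in duplicate at 25 uM against recombinant EphA1 with a fluorescent substrate; those passing threshold went to singleton dose-response topping at 50 uM. Activity read 1 h later as mobility-shift fluorescence, loss of signal relative to DMSO.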
# [10] = target: Glycogen synthase kinase-3 beta (Homo sapiens) (UniProt P49841); assay: NVS_ENZ_hGSK3b: NovaScreen (NVS) Enzymatic Assay for human Glycogen Synthase Kinase-3 beta (GSK3b) (AID 2283165)
# How it was run: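 Recombinant enzyme with specific fluorescent substrate, 1 h, product separated by electrophoretic mobility shift. Primary duplicate screen at 25 uM; actives (e.g. 30% inhibition) followed in singleton concentration-response to 50 uM. Signal loss fitted versus DMSO.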
# [11] = target: human LYN Proto-Oncogene, Src family Tyrosine Kinase (LynA), LYN (gene 4067) (UniProt P07948); assay: NVS_ENZ_hLynA: NovaScreen (NVS) Enzymatic Assay for human LYN Proto-Oncogene, Src family Tyrosine Kinase (LynA) (AID 2283173)
# How it was run: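 Recombinant kinase with fluorescent substrate; product separated from substrate by electrophoretic mobility shift and read 1 h after dosing. Duplicate screen at 25 uM, then concentration-response up to 50 uM; activity scored as signal loss against DMSO.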
# CDK2 (gene 1017) = CDK2 (gene 1017) (UniProt P24941); assay: NVS_ENZ_hCDK2: NovaScreen (NVS) Enzymatic Assay for human Cyclin-Cependent Kinase 2 (CDK2) (AID 2283144)
# How it was run: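 Compounds screened in duplicate at 25 uM, then in singleton concentration-response to a maximum of 50 uM, against recombinant CDK2; kinase activity read 1 hr after dosing by fluorescence with mobility-shift separation of substrate and product.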
# [12] = target: human Mitogen-Activated Protein Kinase 1 (MAPK 1), MAPK1 (gene 5594) (UniProt P28482); assay: NVS_ENZ_hMAPK1: NovaScreen (NVS) Enzymatic Assay for human Mitogen-Activated Protein Kinase 1 (MAPK 1) (AID 2283175)
# How it was run: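 Cell-free recombinant human MAPK1 enzymatic assay, fluorescence/electrophoretic mobility shift read at 1 h; loss of signal vs DMSO. Primary screen in duplicate at 25 uM; actives (e.g. ≥30% inhibition) run as concentration-response up to 50 uM.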
# [13] = target: human Caspase 8 (CASP8), CASP8 (gene 841) (UniProt Q14790); assay: NVS_ENZ_hCASP8: NovaScreen (NVS) Enzymatic Assay for human Caspase 8 (CASP8) (AID 2283146)
# How it was run: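 The primary screen tested compounds in duplicate at a single 25 uM concentration, with actives followed up in concentration series. Activity of recombinant (E. coli) protease was measured by fluorescence 1 h post-dose, as signal loss against DMSO.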
# [14] = target: human IkappaB Kinase alpha (IKKa), CHUK (gene 1147) (UniProt O15111); assay: NVS_ENZ_hIKKa: NovaScreen (NVS) Enzymatic Assay for human IkappaB Kinase alpha (IKKa) (AID 2283167)
# How it was run: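 Compounds first run in duplicate at 25 uM, those meeting threshold (e.g. 30% inhibition) retested to maximum 50 uM. Enzyme activity of recombinant IKKa measured by fluorescence with electrophoretic mobility shift separation, 1 hour post-dosing, DMSO baseline.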
# [15] = target: human Fibroblast Growth Factor Receptor 1 (FGFR1), FGFR1 (gene 2260) (UniProt P11362); assay: NVS_ENZ_hFGFR1: NovaScreen (NVS) Enzymatic Assay for human Fibroblast Growth Factor Receptor 1 (FGFR1) (AID 2283159)
# How it was run: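 Cell-free recombinant kinase with fluorescent substrate, product separated by electrophoretic mobility shift; read 1 hour after dosing, loss of signal relative to DMSO. Initial screen in duplicate at 25 uM, actives followed in concentration series.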
# [16] = target: human Ephrin type-B Receptor 2 (EphB2), EPHB2 (gene 2048) (UniProt P29323); assay: NVS_ENZ_hEphB2: NovaScreen (NVS) Enzymatic Assay for human Ephrin type-B Receptor 2 (EphB2) (AID 2283156)
# How it was run: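 Compounds were first tested in duplicate at 25 uM, with hits rerun singly in concentration series up to 50 uM. Enzyme activity on fluorescent substrate was read at 1 h by mobility-shift separation, scored as signal loss relative to DMSO.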
# [17] = target: human Janus Kinase 2 (Jak2), JAK2 (gene 3717) (UniProt O60674); assay: NVS_ENZ_hJak2: NovaScreen (NVS) Enzymatic Assay for human Janus Kinase 2 (Jak2) (AID 2283169)
# How it was run: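 Single-point duplicate screen at 25 uM, with hits run in concentration series to a 50 uM top dose. Substrate-product separation by mobility shift with fluorescence detection, 1 h post-dosing; DMSO baseline.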
# [18] = target: Histone deacetylase 3 (Homo sapiens) (UniProt O15379); assay: NVS_ENZ_hHDAC3: NovaScreen (NVS) Enzymatic Assay for human Histone Deacetylase 3 (HDAC3) (AID 2283163)
# How it was run: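 Cell-free enzyme format: loss of fluorescent product after mobility-shift separation, 1 h incubation, recombinant human HDAC3. Single 25 uM duplicate screen first, then concentration series to a 50 uM top for hits; DMSO as baseline.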
# [19] = target: human FYN Proto-Oncogene, Src family Tyrosine Kinase (Fyn), FYN (gene 2534) (UniProt P06241); assay: NVS_ENZ_hFyn: NovaScreen (NVS) Enzymatic Assay for human FYN Proto-Oncogene, Src family Tyrosine Kinase (Fyn) (AID 2283161)
# How it was run: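 Cell-free kinase activity read by fluorescence after mobility-shift separation of substrate and product, 1 h post-dose. Initial single concentration 25 uM in duplicate, then concentration-response follow-up; DMSO baseline.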
# Sequence of human Ephrin type-B Receptor 1 (EphB1), EPHB1 (gene 2047) (P54762 whole entry, looked up): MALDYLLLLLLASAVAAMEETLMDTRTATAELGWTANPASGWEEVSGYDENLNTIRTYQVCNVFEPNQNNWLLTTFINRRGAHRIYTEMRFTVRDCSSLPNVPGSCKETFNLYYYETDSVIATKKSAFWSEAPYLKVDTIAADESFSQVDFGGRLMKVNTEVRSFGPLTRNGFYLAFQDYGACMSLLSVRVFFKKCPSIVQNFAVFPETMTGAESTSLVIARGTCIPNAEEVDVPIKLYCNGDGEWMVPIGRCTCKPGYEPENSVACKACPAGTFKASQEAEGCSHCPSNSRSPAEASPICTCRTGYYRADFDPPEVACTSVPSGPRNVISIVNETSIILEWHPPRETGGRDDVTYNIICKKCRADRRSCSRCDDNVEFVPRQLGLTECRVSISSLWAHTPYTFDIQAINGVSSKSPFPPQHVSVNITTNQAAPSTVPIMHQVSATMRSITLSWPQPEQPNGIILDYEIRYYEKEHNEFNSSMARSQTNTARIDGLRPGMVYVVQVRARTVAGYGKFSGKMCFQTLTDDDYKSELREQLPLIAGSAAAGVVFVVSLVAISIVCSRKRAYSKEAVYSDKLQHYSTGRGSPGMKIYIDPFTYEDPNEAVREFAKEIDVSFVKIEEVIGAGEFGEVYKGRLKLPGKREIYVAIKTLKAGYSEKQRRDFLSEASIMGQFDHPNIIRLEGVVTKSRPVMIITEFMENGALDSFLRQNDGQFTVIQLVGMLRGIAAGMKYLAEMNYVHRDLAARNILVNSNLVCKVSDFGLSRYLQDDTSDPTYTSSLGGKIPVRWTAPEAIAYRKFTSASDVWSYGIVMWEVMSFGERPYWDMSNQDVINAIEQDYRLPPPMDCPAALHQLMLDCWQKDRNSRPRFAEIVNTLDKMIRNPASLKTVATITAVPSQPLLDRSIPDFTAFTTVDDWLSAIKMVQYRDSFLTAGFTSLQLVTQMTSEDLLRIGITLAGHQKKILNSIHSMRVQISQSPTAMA
# Sequence of Glycogen synthase kinase-3 beta (Homo sapiens) (P49841 whole entry, looked up): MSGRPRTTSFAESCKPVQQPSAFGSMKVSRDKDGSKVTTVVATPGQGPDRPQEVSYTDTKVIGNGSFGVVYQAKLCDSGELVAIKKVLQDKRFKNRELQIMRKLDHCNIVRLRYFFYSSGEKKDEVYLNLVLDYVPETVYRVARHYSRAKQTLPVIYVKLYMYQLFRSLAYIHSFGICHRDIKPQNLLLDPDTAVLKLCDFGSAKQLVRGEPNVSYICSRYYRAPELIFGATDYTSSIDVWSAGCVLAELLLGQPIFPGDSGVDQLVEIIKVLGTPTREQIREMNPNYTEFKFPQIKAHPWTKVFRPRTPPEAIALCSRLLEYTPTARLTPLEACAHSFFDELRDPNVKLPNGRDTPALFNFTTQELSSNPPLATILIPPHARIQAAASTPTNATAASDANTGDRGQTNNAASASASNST
# Sequence of human Ephrin type-A Receptor 2 (EphA2), EPHA2 (gene 1969) (P29317 whole entry, looked up): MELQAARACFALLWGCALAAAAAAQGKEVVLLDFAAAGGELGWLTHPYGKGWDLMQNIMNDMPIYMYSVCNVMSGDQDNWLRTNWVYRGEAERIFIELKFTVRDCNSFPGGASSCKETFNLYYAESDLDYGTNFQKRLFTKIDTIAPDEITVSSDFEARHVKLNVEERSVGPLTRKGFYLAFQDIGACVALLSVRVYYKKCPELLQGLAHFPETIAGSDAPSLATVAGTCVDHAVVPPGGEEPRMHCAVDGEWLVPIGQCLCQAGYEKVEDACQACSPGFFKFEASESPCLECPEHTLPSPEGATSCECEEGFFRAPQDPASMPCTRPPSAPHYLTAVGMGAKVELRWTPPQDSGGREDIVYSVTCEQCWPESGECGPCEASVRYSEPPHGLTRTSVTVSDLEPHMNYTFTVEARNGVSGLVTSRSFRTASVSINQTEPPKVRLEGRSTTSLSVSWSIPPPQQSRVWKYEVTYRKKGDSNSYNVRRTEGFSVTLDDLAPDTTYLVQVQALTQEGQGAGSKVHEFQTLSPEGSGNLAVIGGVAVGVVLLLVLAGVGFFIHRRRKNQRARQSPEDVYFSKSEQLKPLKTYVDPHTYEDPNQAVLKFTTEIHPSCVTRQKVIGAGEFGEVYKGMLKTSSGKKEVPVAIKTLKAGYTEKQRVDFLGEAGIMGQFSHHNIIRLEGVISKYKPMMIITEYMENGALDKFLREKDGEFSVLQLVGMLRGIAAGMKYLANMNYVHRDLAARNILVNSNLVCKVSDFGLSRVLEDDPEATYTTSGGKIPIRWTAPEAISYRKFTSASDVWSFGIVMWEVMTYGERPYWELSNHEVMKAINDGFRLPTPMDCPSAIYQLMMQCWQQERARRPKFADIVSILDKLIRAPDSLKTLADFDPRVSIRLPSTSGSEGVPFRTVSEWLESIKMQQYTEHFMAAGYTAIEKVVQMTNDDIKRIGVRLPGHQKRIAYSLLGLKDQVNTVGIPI
# Sequence of Protein deacetylase HDAC6 (Homo sapiens) (Q9UBN7 whole entry, looked up): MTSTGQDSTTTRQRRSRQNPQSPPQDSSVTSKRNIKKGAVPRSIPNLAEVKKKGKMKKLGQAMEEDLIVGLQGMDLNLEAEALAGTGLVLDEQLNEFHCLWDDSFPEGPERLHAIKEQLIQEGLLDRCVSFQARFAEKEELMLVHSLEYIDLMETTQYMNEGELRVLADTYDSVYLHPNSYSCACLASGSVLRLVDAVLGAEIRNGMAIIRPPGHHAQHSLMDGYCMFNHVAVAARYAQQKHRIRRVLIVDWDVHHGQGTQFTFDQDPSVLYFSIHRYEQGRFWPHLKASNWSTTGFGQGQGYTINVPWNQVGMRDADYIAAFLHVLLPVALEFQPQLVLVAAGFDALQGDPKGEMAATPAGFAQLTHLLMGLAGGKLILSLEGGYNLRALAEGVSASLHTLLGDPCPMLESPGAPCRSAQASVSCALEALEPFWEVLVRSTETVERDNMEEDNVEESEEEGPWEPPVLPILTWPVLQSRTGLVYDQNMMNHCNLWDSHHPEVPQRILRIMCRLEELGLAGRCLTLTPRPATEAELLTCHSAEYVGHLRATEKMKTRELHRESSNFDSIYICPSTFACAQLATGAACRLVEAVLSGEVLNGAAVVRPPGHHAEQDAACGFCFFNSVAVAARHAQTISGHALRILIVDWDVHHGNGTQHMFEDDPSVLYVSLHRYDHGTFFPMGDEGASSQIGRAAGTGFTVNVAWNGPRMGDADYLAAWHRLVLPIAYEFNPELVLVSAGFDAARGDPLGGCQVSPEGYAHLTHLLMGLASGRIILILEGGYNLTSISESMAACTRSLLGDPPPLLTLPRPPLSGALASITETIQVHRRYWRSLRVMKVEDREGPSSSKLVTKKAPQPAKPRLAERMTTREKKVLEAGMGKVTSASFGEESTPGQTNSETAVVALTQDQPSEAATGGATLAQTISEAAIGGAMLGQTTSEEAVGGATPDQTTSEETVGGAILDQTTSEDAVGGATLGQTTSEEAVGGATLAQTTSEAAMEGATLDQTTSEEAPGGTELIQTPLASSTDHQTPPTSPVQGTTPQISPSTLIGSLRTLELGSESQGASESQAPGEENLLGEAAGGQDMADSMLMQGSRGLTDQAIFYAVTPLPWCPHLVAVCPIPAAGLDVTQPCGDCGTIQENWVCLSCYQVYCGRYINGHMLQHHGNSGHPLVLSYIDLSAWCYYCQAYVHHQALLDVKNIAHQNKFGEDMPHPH
# Sequence of human Esterase Plasma (ES), BCHE (gene 590) (P06276 whole entry, looked up): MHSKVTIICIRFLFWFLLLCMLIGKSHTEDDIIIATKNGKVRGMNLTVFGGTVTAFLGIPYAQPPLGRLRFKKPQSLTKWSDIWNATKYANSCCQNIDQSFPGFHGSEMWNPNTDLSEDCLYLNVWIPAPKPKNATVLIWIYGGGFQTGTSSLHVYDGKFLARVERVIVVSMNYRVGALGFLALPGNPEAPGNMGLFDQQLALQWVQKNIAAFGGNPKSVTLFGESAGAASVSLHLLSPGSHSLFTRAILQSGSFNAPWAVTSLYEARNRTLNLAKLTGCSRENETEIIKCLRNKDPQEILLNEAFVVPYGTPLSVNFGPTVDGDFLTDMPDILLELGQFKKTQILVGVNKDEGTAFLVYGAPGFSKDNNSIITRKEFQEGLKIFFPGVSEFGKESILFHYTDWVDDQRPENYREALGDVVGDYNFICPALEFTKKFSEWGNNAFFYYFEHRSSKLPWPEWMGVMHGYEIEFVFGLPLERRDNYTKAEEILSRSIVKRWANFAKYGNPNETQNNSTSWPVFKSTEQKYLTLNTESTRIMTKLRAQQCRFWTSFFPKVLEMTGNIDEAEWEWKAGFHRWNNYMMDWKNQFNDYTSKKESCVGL
# Sequence of human Fibroblast Growth Factor Receptor 1 (FGFR1), FGFR1 (gene 2260) (P11362 whole entry, looked up): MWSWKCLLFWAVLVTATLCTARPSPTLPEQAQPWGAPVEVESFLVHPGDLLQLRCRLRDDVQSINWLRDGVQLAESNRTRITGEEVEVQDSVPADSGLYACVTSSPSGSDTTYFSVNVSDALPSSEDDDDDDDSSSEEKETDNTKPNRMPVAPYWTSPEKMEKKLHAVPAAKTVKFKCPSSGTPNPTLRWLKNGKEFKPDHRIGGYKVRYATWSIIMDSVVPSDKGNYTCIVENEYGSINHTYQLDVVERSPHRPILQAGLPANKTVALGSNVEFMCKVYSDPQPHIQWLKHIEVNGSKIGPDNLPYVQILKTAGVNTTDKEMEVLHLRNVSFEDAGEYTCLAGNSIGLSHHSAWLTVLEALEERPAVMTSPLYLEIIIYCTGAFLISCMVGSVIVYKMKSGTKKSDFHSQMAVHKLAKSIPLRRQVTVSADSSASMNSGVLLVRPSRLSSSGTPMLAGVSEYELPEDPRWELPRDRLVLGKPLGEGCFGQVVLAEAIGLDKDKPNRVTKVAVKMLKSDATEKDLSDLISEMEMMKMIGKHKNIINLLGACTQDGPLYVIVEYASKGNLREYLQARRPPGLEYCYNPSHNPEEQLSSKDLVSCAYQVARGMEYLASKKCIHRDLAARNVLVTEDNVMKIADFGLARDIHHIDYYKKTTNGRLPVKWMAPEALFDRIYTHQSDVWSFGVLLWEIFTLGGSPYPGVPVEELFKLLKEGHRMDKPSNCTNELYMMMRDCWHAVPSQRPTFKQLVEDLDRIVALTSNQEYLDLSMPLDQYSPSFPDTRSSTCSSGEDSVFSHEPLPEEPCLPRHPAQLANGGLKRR
smiles,measurement,setting,value
CS/C(C)=N/OC(=O)N(C)SN(C)C(=O)O/N=C(\C)SC,AC50,[1],3.07 µM (active)
same,outcome,[2],inactive
COP(=S)(OC)Oc1nc(Cl)c(Cl)cc1Cl,outcome,[3],inactive
same,outcome,[1],inactive
COc1ccc(C(c2ccc(OC)cc2)C(Cl)(Cl)Cl)cc1,outcome,[4],inactive
CCCCC(CC)COC(=O)c1ccccc1C(=O)OCC(CC)CCCC (configuration not stated),outcome,[5],inactive
CCc1nn(C)c(C(=O)NCc2ccc(C(C)(C)C)cc2)c1Cl,outcome,[6],inactive
Cc1ccc(-c2c(Cl)nc(C#N)n2S(=O)(=O)N(C)C)cc1,AC50,[7],6.49 µM (active)
same,outcome,[5],inactive
same,outcome,[8],inactive
same,outcome,[9],inactive
same,AC50,[10],18.2 µM (active)
COC(=O)c1ccccc1C(=O)OC,outcome,[11],inactive
COc1nc(C)nc(NC(=O)NS(=O)(=O)c2ccccc2Cl)n1,outcome,CDK2 (gene 1017),inactive
same,outcome,[10],inactive
C=CCC1=C(C)[C@@H](OC(=O)[C@@H]2[C@@H](C=C(C)C)C2(C)C)CC1=O,outcome,[12],inactive
Fc1ccc(Oc2ccnc3cc(Cl)cc(Cl)c23)cc1,outcome,[13],inactive
CC(C)(C)c1ccc(CSc2cnn(C(C)(C)C)c(=O)c2Cl)cc1,outcome,[14],inactive
CCCCOC(=O)c1ccccc1C(=O)OCCCC,outcome,[4],inactive
same,AC50,[1],11 µM (active)
same,outcome,[1],inactive
CO/C=C(/C(=O)OC)c1ccccc1Oc1cc(Oc2ccccc2C#N)ncn1,outcome,[6],inactive
same,outcome,[3],inactive
same,outcome,[8],inactive
same,AC50,[1],26.3 µM (active) and 26.4 µM (active) and 10 µM (active)
same,outcome,[15],inactive
same,outcome,[14],inactive
CCCN(CCC)c1c([N+](=O)[O-])cc(S(N)(=O)=O)cc1[N+](=O)[O-],outcome,CDK2 (gene 1017),inactive
same,outcome,[5],inactive
same,outcome,[8],inactive
same,outcome,[16],inactive
same,outcome,[9],inactive
same,outcome,[15],inactive
same,outcome,[10],inactive
same,outcome,[17],inactive
CNC(=S)S,outcome,[13],inactive
same,outcome,[7],inactive
same,outcome,[5],inactive
same,outcome,[6],inactive
same,outcome,[3],inactive
same,outcome,[10],inactive
same,outcome,[14],inactive
CC1COC(Cn2cncn2)(c2ccc(Oc3ccc(Cl)cc3)cc2Cl)O1 (configuration not stated),outcome,[6],inactive
same,outcome,[4],inactive
CON(C)C(=O)Nc1ccc(Cl)c(Cl)c1,outcome,[7],inactive
Oc1ccccc1-c1ccccc1,outcome,[3],inactive
Cc1cc(Cl)ccc1OCC(=O)O,AC50,[7],16.2 µM (active)
CNC(=O)ON=CC(C)(C)SC,AC50,[1],11.1 µM (active)
N#Cc1nn(-c2c(Cl)cc(C(F)(F)F)cc2Cl)c(N)c1S(=O)C(F)(F)F (configuration not stated),outcome,[15],inactive
CCNc1nc(Cl)nc(NC(C)C)n1,outcome,CDK2 (gene 1017),inactive
same,outcome,[5],inactive
CC1=C(C(=O)Nc2ccccc2)SCCO1,AC50,[1],23.6 µM (active)
O=C(O)COc1nc(Cl)c(Cl)cc1Cl,AC50,[7],13.9 µM (active)
COP(N)(=O)SC (configuration not stated),outcome,[16],inactive
CCCCNC(=O)OCC#CI,outcome,[15],inactive
same,AC50,[18],17.5 µM (active) and 14.6 µM (active)
same,AC50,[2],25 µM (active)
same,outcome,[2],inactive
same,outcome,[11],inactive
CCNc1nc(Cl)nc(NCC)n1,outcome,[5],inactive
C=CC1(C)OC(=O)N(c2cc(Cl)cc(Cl)c2)C1=O (configuration not stated),outcome,[4],inactive
CCOC(=O)C(Cl)Cc1cc(-n2nc(C)n(C(F)F)c2=O)c(F)cc1Cl (configuration not stated),outcome,[6],inactive
same,outcome,[1],inactive
same,outcome,[15],inactive
COC(=O)C(C)Oc1ccc(Oc2ccc(Cl)cc2Cl)cc1 (configuration not stated),outcome,[4],inactive
CCCCNC(=O)n1c(NC(=O)OC)nc2ccccc21,outcome,[5],inactive
same,outcome,[3],inactive
same,outcome,[4],inactive
N#Cc1cc(Br)c(O)c(Br)c1,outcome,[13],inactive
same,AC50,[7],13 µM (active)
same,outcome,[4],inactive
same,outcome,[8],inactive
same,outcome,[9],inactive
COc1cnc(OC)n2nc(NS(=O)(=O)c3c(OCC(F)F)cccc3C(F)(F)F)nc12,outcome,[9],inactive
COC(=O)C=C(C)OP(=O)(OC)OC,outcome,[3],inactive
same,AC50,[1],13.4 µM (active)
O=C(Nc1ccccc1)Nc1ccnc(Cl)c1,outcome,[19],inactive
